Results: publication PMC5540273 (PLoS ONE, 2017)

What was measured:
Settings in all cases: concentration: 1 μM, replicates: in singlicate; n = 1
FAK = tested on: T1, FAK
T1 construct: gene PTK2

FER = tested on: FER
FES = tested on: FES
FGFR1 = tested on: FGFR1
FGFR2 = tested on: FGFR2
FGFR3 = tested on: FGFR3
FGFR4 = tested on: FGFR4
FGR = tested on: FGR
FLT1 = tested on: FLT1
FLT3-autoinhibited = tested on: FLT3-autoinhibited
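Note: KINOMEscan kinase panel screen.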

SMILES	%Inh (FAK)	%Inh (FER)	%Inh (FES)	%Inh (FGFR1)	%Inh (FGFR2)	%Inh (FGFR3)	%Inh (FGFR4)	%Inh (FGR)	%Inh (FLT1)	%Inh (FLT3-autoinhibited)
Cc1c(O)cccc1Nc1ccnc2ccc(C(F)(F)F)cc12.Cl [GW466413]	0%	15%	0%	0%	0%	0%	0%	58%	28%	0%
Fc1cc(Cl)ccc1Nc1ccnc2cc(I)ccc12 [GW551191]	0%	0%	0%	8%	18%	0%	5%	30%	30%	0%
Cl.Oc1ccc(-c2nc(-c3ccccc3)[nH]c2-c2ccncc2)cc1 [SB-428218]	0%	0%	17%	0%	4%	0%	9%	62%	0%	0%
COc1ccc(Nc2nccc(NCCNC(=O)Nc3ccccc3F)n2)cc1 [GSK1379901]	0%	35%	26%	0%	44%	6%	10%	36%	32%	0%
Cc1cccc(-c2nc(-c3ccc(S(C)(=O)=O)cc3)sc2-c2ccnc(NCCc3ccccc3)c2)c1	0%	0%	0%	5%	1%	0%	0%	0%	18%	0%
CC1=C(C(=O)Nc2cc3cn[nH]c3cc2F)C(c2ccc(C(F)(F)F)cc2)CC(=O)N1 (centres unmarked) [GSK429286]	0%	4%	0%	0%	3%	17%	8%	24%	17%	0%
C[C@@H]1CCCCN1c1cc(-c2ccc3c(N)n[nH]c3c2)nc(N)n1 [GSK2258759]	0%	0%	0%	0%	0%	7%	3%	17%	14%	0%
COc1ccc(Nc2nccc(-c3cccc(NC(=O)c4cc5cc(F)ccc5[nH]4)c3)n2)cc1 [GSK1229782]	1%	43%	27%	21%	0%	13%	2%	60%	17%	0%
Cl.c1ccc(-c2n[nH]cc2-c2ccnc(-c3ccc(CN4CCOCC4)cc3)c2)nc1 [GW776245]	31%	3%	3%	0%	15%	20%	1%	22%	26%	0%
Cc1ccc(-c2cc(-c3c[nH]nc3-c3ccccn3)ccn2)cc1 [GW684088]	0%	13%	21%	0%	0%	30%	9%	22%	5%	22%
O=c1cc(N2CCOCC2)nc2n(Cc3cccc(Cl)c3Cl)ccn12 [GSK2286295]	0%	12%	12%	0%	0%	5%	12%	16%	26%	0%
CC(C)(C)c1ccc(C(=O)Nc2cn3cc(-c4cccnc4)ccc3n2)cc1	12%	0%	29%	27%	21%	16%	0%	19%	22%	0%
O=C(Nc1ccc2c(c1)OCO2)NC1CCN(c2ccnc(Nc3ccc(F)cc3)n2)C1 (centres unmarked) [GSK1379724]	0%	7%	15%	0%	0%	7%	7%	11%	19%	0%
Clc1cc(Cl)cc(Nc2ccnc(Nc3cc(Cl)cc(Cl)c3)n2)c1 [GSK175726]	0%	13%	9%	0%	50%	22%	6%	46%	16%	0%
Cc1nnc(-c2ccc3occ(-c4ccc(S(C)=O)cc4)c3c2)[nH]1 (centres unmarked)	0%	0%	14%	0%	0%	0%	3%	19%	0%	31%
Cl.O=C(Nc1cccc(-c2nn3ncccc3c2-c2ccnc(Nc3cccnc3)n2)c1)c1c(F)cccc1F [GSK312879]	0%	10%	11%	8%	0%	23%	8%	40%	45%	4%

SMILES	%Inh (FAK)	%Inh (FER)	%Inh (FES)	%Inh (FGFR1)	%Inh (FGFR2)	%Inh (FGFR3)	%Inh (FGFR4)	%Inh (FGR)	%Inh (FLT1)	%Inh (FLT3-autoinhibited)
Cc1ccc(C(=O)Nc2ccc(Nc3ccnc4cc(-c5ccccn5)ccc34)cc2O)cc1.Cl [GW440146]	0%	30%	0%	1%	0%	0%	0%	59%	28%	0%
COC(=O)c1c(-c2ccccc2)c2cc(OC)ccc2c(=O)n1Cc1ccccc1	0%	0%	22%	7%	3%	3%	0%	29%	0%	21%
Cn1cncc1-c1ccc2ncnc(Nc3ccc(OCc4ccccc4)cc3)c2c1 [GW320571]	0%	25%	0%	2%	13%	31%	14%	15%	27%	0%
O=C(Nc1n[nH]c2nc(-c3nccs3)c(Br)cc12)C1CCCC1 [SB-742609]	0%	0%	0%	0%	0%	0%	12%	20%	29%	10%
COc1cc2nccc(Nc3ccc(NC(=O)c4ccc(C)cc4)c(O)c3)c2cc1OC.Cl [GW440132]	0%	45%	5%	22%	22%	2%	6%	37%	30%	0%
O=C(Nc1n[nH]c2cc(-c3cccc(F)c3F)ccc12)C1CC1 [SB-733894]	3%	0%	53%	0%	0%	0%	0%	61%	0%	12%
Nc1ncnc2[nH]c(-c3ccccc3)nc12 [AH5015]	8%	0%	8%	2%	0%	25%	2%	31%	2%	0%
Cc1cc(-c2ccc3c(c2)CC[C@@H](N[C@@H](C)c2ccccc2)C3)cnc1N.Cl [GW412617]	0%	27%	0%	9%	16%	56%	19%	26%	34%	8%
NC(=O)c1nnc2ccccc2c1N	12%	0%	4%	41%	7%	90%	0%	21%	7%	16%
Cc1cc(NCC(c2ccccc2)c2ccccc2)nc(NCc2ccc(C(F)(F)F)cc2)n1 [GW497681]	0%	0%	0%	0%	0%	20%	1%	20%	11%	0%
O=C1NC(=O)C(N2CCc3ccccc32)=C1c1ccccc1Cl [SB-373598]	0%	34%	15%	7%	15%	33%	9%	21%	6%	0%
CS(=O)(=O)c1ccc(-c2nc3n(c2-c2ccncc2)CCC3)cc1 [SKF-105942]	0%	1%	22%	0%	0%	2%	18%	43%	11%	0%
COc1ccc2nc(-c3cccc(C)n3)nc(Nc3ccncc3)c2c1 [GSK204919]	0%	14%	17%	0%	7%	20%	20%	27%	28%	3%
Cc1cccc(-c2cc(Nc3ccncc3)c3ccccc3n2)n1 [GSK223675]	0%	0%	0%	0%	0%	12%	0%	7%	13%	7%
Cc1c(Cn2ccn3c(=O)cc(N4CCOCC4)nc23)cccc1C(F)(F)F [GSK2289044]	0%	7%	23%	0%	19%	28%	5%	14%	0%	0%
COc1ccc(CNC(=O)NC2CCN(c3ccnc(Nc4cc(OC)c(OC)c(OC)c4)n3)C2)cc1 (centres unmarked) [GSK1379748]	0%	0%	7%	0%	2%	9%	15%	14%	20%	3%
